Molecules are shown by their SMILES. Activity calls are given as the source filed them. Unless noted, no rule for the calls is given here.

The nature of assay [1]: A549 cell viability effects, profiling panel, calcein-AM fluorescence, 48 h, basal (AID 1162). Also: test concentration not given here. Conditions: higher = more signal.
A short description of assay [2]: adipocyte viability effects, profiling panel, cell-based, 3T3-L1 adipocytes, calcein-AM fluorescence, 48 h, basal (AID 1163). Also: test concentration not given here. Conditions: 3T3-L1 adipocytes viability, higher = more signal.
A short description of assay [3]: HepG2 cell viability effects, profiling panel, calcein-AM fluorescence, 48 h, basal (AID 1164). Also: test concentration not given here. Conditions: higher = more signal.
Assay [4] is described as follows: MM1S cell viability effects, profiling panel, calcein-AM fluorescence, 48 h, basal (AID 1165).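 Also: viability of MM1S multiple myeloma cells under basal unstimulated conditions; test concentration not given here.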 Conditions: higher = more signal.
The nature of assay [5]: basal RPMI8226 viability, no added stimulus, profiling panel, cell-based, calcein-AM fluorescence, 48 h, PK04 Diversity Set (AID 1166).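 Also: cells grown under basal conditions without added stimulus; test concentration not given here.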 Conditions: RPMI8226 myeloma viability, higher = more signal.
The nature of assay [6]: basal HepG2 mitochondrial membrane potential changes, profiling panel, cell-based, JC-1 fluorescence, 24 h, 100 nL compound (AID 1167). Also: test concentration not given here. Conditions: higher = more signal.
The nature of assay [7]: basal 3T3-L1 adipocyte mitochondrial potential changes, profiling panel, cell-based, JC-1 fluorescence, 3T3-L1 adipocytes, 24 h, 100 nL compound (AID 1168). Also: test concentration not given here. The following applies: JC-1 mitochondrial fluorescence, higher = more signal, called active from +8 up or from −8 down.
A short description of assay [8]: basal RPMI8226 mitochondrial membrane potential changes, profiling panel, cell-based, JC-1 fluorescence, 24 h, 100 nL compound (AID 1169). Also: test concentration not given here. The following applies: RPMI8226 myeloma, JC-1 mitochondrial potential fluorescence, higher = more signal.
Assay [9] is described as follows: basal MM1S mitochondrial membrane potential changes, profiling panel, cell-based, JC-1 fluorescence, 24 h, 100 nL compound (AID 1170). Also: test concentration not given here. Conditions: higher = more signal.
Assay [10] can be described thus: A549 lung cancer cell viability effects, profiling panel, resazurin fluorescence, 24 h, PK04 Diversity Set (AID 1171). Also: test concentration not given here. The following applies: higher = more signal, called active from +8 up or from −8 down.
The nature of assay [11]: HepG2 liver cancer cell viability effects, profiling panel, resazurin fluorescence, 24 h, PK04 Diversity Set (AID 1172). Also: test concentration not given here. The following applies: higher = more signal.
The nature of assay [12]: basal S. cerevisiae growth modulation, no modifier, primary screen, OD600, strain BY4716, 24 h, basal condition (AID 1173). Conditions: OD600, 24 h, higher = more signal, called active from +8 up or from −8 down.
The nature of assay [13]: MM1S myeloma cell viability, profiling panel, resazurin fluorescence, basal, 24 h, PK04 Diversity Set (AID 1174).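 Also: MM1S multiple myeloma cell line; test concentration not given here.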 Conditions: higher = more signal, called active from +8 up or from −8 down.
Assay [14] addresses Dihydroorotate dehydrogenase (quinone), mitochondrial (Plasmodium falciparum (isolate 3D7)) (UniProt Q08210). Kind of assay: PfDHODH enzyme inhibitors, primary screen, biochemical, C-terminal His tag, absorbance 600 nm (AID 1175).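 Also: recombinant parasite enzyme with a five histidine tag at its C terminus; test concentration not given here.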 Conditions: DCIP absorbance 600 nm, higher = more signal, called active from +8 up or from −8 down.
Assay [15] can be described thus: P. aeruginosa biofilm formation inhibitors, primary screen, strain PAO1, LB-PBS medium, absorbance 600 nm (AID 1176). Also: test concentration not given here. The following applies: P. aeruginosa PAO1 growth/biofilm, A600, 12 h; higher = more signal.
A short description of assay [16]: S. cerevisiae RM11-1a growth modifiers, primary screen, strain RM11-1a, OD600, basal, 24 h (AID 1177).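 Also: cultures grown under basal conditions with no added stressor; test concentration not given here.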 The following applies: OD600, 24 h, higher = more signal, called active from +8 up or from −8 down.
A short description of assay [17]: E. coli acrAB mutant growth effects, primary screen, E. coli filamentation inducers, strain DRC39, OD650, 24 h (AID 1178).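 Also: growth measured as culture turbidity by optical density at 650 nm; test concentration not given here.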 The following applies: higher = more signal, called active from +8 up or from −8 down.
A short description of assay [18]: E. coli acrAB mutant growth effects, primary screen, E. coli filamentation inducers, strain DRC39, OD650, 48 h (AID 1179).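 Also: screen aims at cell division blockers that make cells filament.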 The following applies: E. coli DRC39 delta-acrAB growth, higher = more signal, called active from +8 up or from −8 down.
The nature of assay [19]: RPMI8226 myeloma cell viability, profiling panel, resazurin fluorescence, basal, 24 h, PK04 Diversity Set (AID 1180).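 Also: RPMI8826 multiple myeloma cell line at 5000 cells per well; test concentration not given here.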 The following applies: higher = more signal. (In general: Resazurin is reduced to fluorescent resorufin, in cell work by metabolically active cells.)
Assay [20] deals with E3 ubiquitin-protein ligase XIAP (Homo sapiens) (UniProt P98170). Description: XIAP binders, primary screen, biophysical, small-molecule microarray, fluorescence 635 nm (AID 1181).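 Also: score merges 667 nm emission and signal to noise over triplicate slides.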 The following applies: small-molecule microarray binding, higher = more signal.
E3 ubiquitin-protein ligase XIAP (Homo sapiens), sequence (P98170 whole entry, looked up): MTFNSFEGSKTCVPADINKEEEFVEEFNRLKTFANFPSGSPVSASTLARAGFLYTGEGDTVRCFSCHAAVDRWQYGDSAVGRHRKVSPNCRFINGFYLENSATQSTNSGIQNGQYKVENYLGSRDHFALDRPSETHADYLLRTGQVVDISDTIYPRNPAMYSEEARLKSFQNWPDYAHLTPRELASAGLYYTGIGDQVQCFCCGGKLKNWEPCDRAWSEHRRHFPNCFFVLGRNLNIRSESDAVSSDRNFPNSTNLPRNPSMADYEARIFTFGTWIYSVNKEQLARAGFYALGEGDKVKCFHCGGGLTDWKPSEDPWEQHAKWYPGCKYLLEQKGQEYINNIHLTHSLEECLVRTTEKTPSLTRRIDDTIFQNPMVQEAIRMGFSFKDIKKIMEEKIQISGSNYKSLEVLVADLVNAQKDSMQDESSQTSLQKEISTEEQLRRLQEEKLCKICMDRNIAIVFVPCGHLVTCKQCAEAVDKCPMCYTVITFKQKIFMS

Dihydroorotate dehydrogenase (quinone), mitochondrial (Plasmodium falciparum (isolate 3D7)), sequence (Q08210 whole entry, looked up): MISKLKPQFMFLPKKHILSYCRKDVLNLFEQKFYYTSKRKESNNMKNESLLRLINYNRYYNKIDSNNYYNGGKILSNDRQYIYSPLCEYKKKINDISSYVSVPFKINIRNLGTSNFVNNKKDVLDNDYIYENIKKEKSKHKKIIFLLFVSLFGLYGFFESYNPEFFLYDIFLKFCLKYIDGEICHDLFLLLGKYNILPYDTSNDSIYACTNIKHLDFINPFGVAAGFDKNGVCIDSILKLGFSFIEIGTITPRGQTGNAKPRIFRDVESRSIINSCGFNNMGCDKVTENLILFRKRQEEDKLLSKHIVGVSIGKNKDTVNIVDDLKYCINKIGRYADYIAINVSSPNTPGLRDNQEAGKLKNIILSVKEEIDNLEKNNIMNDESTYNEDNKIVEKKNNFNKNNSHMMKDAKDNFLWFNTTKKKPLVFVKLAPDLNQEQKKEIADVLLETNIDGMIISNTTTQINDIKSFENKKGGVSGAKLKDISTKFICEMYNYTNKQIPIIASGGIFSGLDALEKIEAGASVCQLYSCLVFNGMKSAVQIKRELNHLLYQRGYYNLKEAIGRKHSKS

As to `NC(=O)N1C(=O)C2C(C1=O)C1C=C(c3ccc(CO)cc3)C2C(C2CC2)N1Cc1sc2ccccc2c1Cl` (stereo not given), the z-score in assay [1] is 0.965; in assay [2] it was 0.21; in assay [3], 0.197; in assay [4], -3.27; in assay [5], -3.61; in [6], 0.159. Moreover, the z-score in assay [7] is 0.189 (inactive); in assay [8], -0.65; in assay [9], -0.311; in assay [10], -0.207 (inactive); in assay [11], -0.131; in [12], -2.55 (inactive). Besides, the z-score in assay [13] was -1.06 (inactive); in assay [15], -0.836 (inactive); in assay [16] it was -0.484 (inactive); in assay [17], 0.927 (inactive); in assay [18] it was 0.112 (inactive); in [19] it was -1.23. The composite z-score in [14] is -2.67 (inactive); in assay [20], -0.117.
Consider `O=C1O[C@@H](c2ccccc2)[C@@H](c2ccccc2)N2[C@@H](c3ccc(O)cc3)[C@]3(C(=O)Nc4ccc(C#CC5=CCCCC5)cc43)[C@@H](C(=O)N3CCN(c4ncccn4)CC3)[C@H]12`, for which the z-score in [1] is -1.9; in [2], 0.0112; in assay [3], -1.25; in assay [4], -1.2; in assay [5], -2.78; in assay [6], -0.703. Also, the z-score in [7] was 0.701 (inactive); in assay [8], -0.588; in assay [9], -0.877; in assay [10], 0.785 (inactive); in assay [11], 1.48; in assay [12], -0.066 (inactive). In addition, the z-score is -0.0922 (inactive) in [13]; -0.0478 (inactive) in assay [15]; 0.207 (inactive) in assay [16]; -0.289 (inactive) in assay [17]; -0.348 (inactive) in assay [18]; -0.385 in assay [19]. In addition, the composite z-score in [14] was -0.824 (inactive); in [20], 0.118.
`CC[C@H]1C2=C3C(CC[C@H]4C(OCc5ccc(F)cc5C(F)(F)F)OC[C@](C)([C@@H]34)N(C(=O)OC(C)(C)C)C2)C2COC(=O)OCC21` (stereo not given in full): the z-score in assay [1] was -0.195; in [2], -0.412; in [3] it was 0.478; in [4] it was -2.9; in [5] it was -4.68; in [6], -0.492. Besides, the z-score in assay [7] was -1.41 (inactive); in assay [8] it was -0.0899; in [9] it was -1.45; in assay [10] it was -0.186 (inactive); in assay [11], -1.12; in [12], 0.485 (inactive). For the same molecule, the z-score in assay [13] is -1.46 (inactive); in assay [15], 0.551 (inactive); in assay [16], 0.368 (inactive); in assay [17] it was -0.678 (inactive); in [18], -0.36 (inactive); in [19], -0.556. Further, the composite z-score in [14] is 0.0979 (inactive); in [20] it was 0.131.
As to `NC(=O)N1C(=O)C2C(C1=O)C1C=C(CCCO)C2C(c2cccs2)N1Cc1cc2c(cc1Br)OCO2` (stereo not given), the z-score in [1] was 0.89; in assay [2], 1.46; in assay [3], 0.78; in assay [4], 0.0067; in assay [5], 0.695; in assay [6], 1.01. Also, the z-score in [7] was 0.111 (inactive); in assay [8], -0.11; in [9], -0.214; in assay [10] it was 0.514 (inactive); in assay [11], 0.652; in assay [12], -2.37 (inactive). Also, the z-score is 0.271 (inactive) in assay [13]; -0.259 (inactive) in [15]; 0.0427 (inactive) in assay [16]; 0.18 (inactive) in assay [17]; 0.0419 (inactive) in assay [18]; 0.645 in assay [19]. Further, the composite z-score in assay [14] was -1.72 (inactive); in [20], -0.267.
For `C=CCNC(=O)[C@H]1[C@@H]2C(=O)O[C@@H](c3ccccc3)[C@@H](c3ccccc3)N2[C@@H](c2ccccc2OCCO)[C@]12C(=O)N(C(=O)OCCOC)c1ccc(C#CC3=CCCCC3)cc12`, the z-score in assay [1] was -1.51; in assay [2], 0.963; in assay [3], -0.882; in assay [4], -3.35; in [5], -3.88; in assay [6], 0.215. The z-score in assay [7] was 1.06 (inactive); in [8] it was -0.924; in [9], -1.49; in assay [10] it was -1.02 (inactive); in assay [11], -1.22; in [12] it was 1.22 (inactive). The z-score in assay [13] is -5.62 (inactive); in [15], 1.37 (inactive); in assay [16], 2.81 (inactive); in assay [17] it was -0.29 (inactive); in assay [18], 0.286 (inactive); in [19] it was -4.42. For the same molecule, the composite z-score in [14] was 1.09 (inactive); in [20], 0.106.
Regarding `COc1ccc([Si](C)(C)[C@@H]2[C@@H](CCn3cc([C@H](O)c4ccccc4)nn3)O[C@]3(C(=O)N(Cc4ccc(N5CCOC5=O)cc4)c4ccccc43)[C@H]2C)cc1`, the z-score is -0.0046 in [1]; 0.417 in [2]; 0.215 in assay [3]; -1.06 in assay [4]; -1.3 in assay [5]; 1.67 in assay [6]. Also, the z-score in assay [7] was 0.00306 (inactive); in assay [8] it was 0.417; in [9], -0.657; in [10], 0.595 (inactive); in assay [11], 0.977; in assay [12] it was 0.146 (inactive). In addition, the z-score is -0.806 (inactive) in assay [13]; 0.483 (inactive) in [15]; 1.54 (inactive) in assay [16]; 0.323 (inactive) in assay [17]; -0.0694 (inactive) in assay [18]; -0.12 in [19]. Also, the figures for the composite z-score in assay [14] and in assay [20] were 0.181 (inactive) and 0.049, respectively.
`COCCOC(=O)N1C(=O)[C@@]2(c3cc(C#Cc4ccc(OC)cc4)ccc31)[C@H](C(=O)NC[C@H](O)c1ccccc1)[C@H]1C(=O)O[C@H](c3ccccc3)[C@H](c3ccccc3)N1[C@@H]2c1ccc(O)cc1`: the z-score was -0.24 in assay [1]; 0.711 in [2]; -0.862 in [3]; -2.08 in assay [4]; -2.34 in [5]; -2.11 in [6]. Moreover, the z-score in assay [7] is 1.54 (inactive); in assay [8], -0.723; in assay [9] it was 0.122; in [10], 0.397 (inactive); in [11] it was -0.857; in [12], -0.11 (inactive). Also, the z-score in assay [13] is -1.09 (inactive); in assay [15] it was 1.34 (inactive); in assay [16], 0.552 (inactive); in [17], -0.365 (inactive); in assay [18], -0.736 (inactive); in [19], -1.32. In addition, the composite z-score in assay [14] is -0.352 (inactive); in [20], 0.261.
Turning to `CCOc1cc(C(O)C2C=CC3C(=O)N(C)C(=O)C3N2N2CCCCC2)ccc1O` (stereo not given), the z-score in assay [1] was 0.256; in [2], -0.413; in [3], -0.07; in assay [4] it was -0.224; in [5] it was 0.294; in assay [6], -0.788. Moreover, the z-score in assay [7] is -0.0873 (inactive); in assay [8], -0.109; in assay [9], 0.0215; in assay [10], -0.296 (inactive); in [11], -1.1; in assay [12], 1.62 (inactive). Besides, the z-score was -0.791 (inactive) in assay [13]; 0.614 (inactive) in assay [15]; 2.07 (inactive) in [16]; -0.637 (inactive) in [17]; -0.8 (inactive) in [18]; -0.698 in assay [19]. For the same molecule, the values for the composite z-score in [14] and in assay [20] were 0.66 (inactive) and 0.179, respectively.
Regarding `COCCOC(=O)N1C(=O)[C@@]2(c3cc(C#CC4(O)CCCCCC4)ccc31)[C@H](c1ccccc1OCCO)N1[C@H](c3ccccc3)[C@H](c3ccccc3)OC(=O)[C@H]1[C@@H]2C(N)=O`, the z-score is -2.37 in assay [1]; 0.943 in assay [2]; -4.78 in assay [3]; -3.43 in [4]; -4.62 in assay [5]; -2.3 in assay [6]. Also, the z-score in assay [7] is 1.8 (inactive); in assay [8] it was -1.14; in assay [9], -1.88; in [10], -2.94 (inactive); in [11] it was -1.51; in assay [12], 1.53 (inactive). The z-score in assay [13] is -8.29 (active); in assay [15], 1.91 (inactive); in assay [16] it was 2.91 (inactive); in assay [17], -0.197 (inactive); in assay [18], -0.31 (inactive); in assay [19], -6.79. Moreover, the composite z-score in assay [14] is 0.173 (inactive); in assay [20], -0.287.

(Values after PubChem BioAssay.)
